Measured values taken from PubChem BioAssay (NCI).
Where “and” joins values, the source holds several entries; their conditions need not be identical. Equal values may be shown once. Compounds without any hit were thinned out: in the full panel of roughly 83,000, 20% have a hit.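 Single-dose data. Exposure time 48 hours. Values below 10 considered active.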 Calls of active or inactive are those of the source.

How the values were obtained:
Assay in all cases: NCI-60 one-dose screen, 48 h (100 = growth as untreated, 0 = no growth, -100 = all killed)
Settings in all cases: 10 µM unless noted
SK-MEL-2 melanoma = system: SK-MEL-2 melanoma
EKVX NSCLC = system: EKVX NSCLC
SN12C renal = system: SN12C renal
UO-31 renal = system: UO-31 renal
TK-10 renal = system: TK-10 renal
ACHN renal = system: ACHN renal
CAKI-1 renal = system: CAKI-1 renal
A498 renal = system: A498 renal
CCRF-CEM leukemia = system: CCRF-CEM leukemia
MOLT-4 leukemia = system: MOLT-4 leukemia

Row | Compound | growth (SK-MEL-2 melanoma) | growth (EKVX NSCLC) | growth (SN12C renal) | growth (UO-31 renal) | growth (TK-10 renal) | growth (ACHN renal) | growth (CAKI-1 renal) | growth (A498 renal) | growth (CCRF-CEM leukemia) | growth (MOLT-4 leukemia)
1 | Nc1nc(N)c2c(n1)NC(c1cccc(Nc3ccnc4cc(C(F)(F)F)ccc34)c1)CC(c1ccc(F)cc1)=N2 (stereo not given) | 37.3% (inactive) | 47% (inactive) | 59.8% (inactive) | 53.7% (inactive) | 91.8% (inactive) | 75.5% (inactive) | 47.1% (inactive) | 78.1% (inactive) | 25% (inactive) | 2.74% (active)
2 | CCN(CC)CCOc1ccccc1C | 101% (inactive) | 112% (inactive) | 98.7% (inactive) | 95% (inactive) | 107% (inactive) | 101% (inactive) | 102% (inactive) | 106% (inactive) | 102% (inactive) | 103% (inactive)
3 | Cc1cccc(Cc2cnc(NC(=O)CCCOc3ccc(Cl)cc3)s2)c1 | 67.2% (inactive) | 41.4% (inactive) | 34.9% (inactive) | 19% (inactive) | 38.3% (inactive) | 12.1% (inactive) | 27.1% (inactive) | -2.46% (active) | 16.3% (inactive) | 40.1% (inactive)
4 | C=C(CN1CC=CCC1)[C@@H]1CC[C@]2(COC(C)=O)CC[C@]3(C)[C@H](CC[C@@H]4[C@@]5(C)CC[C@H](O)C(C)(C)[C@@H]5CC[C@]43C)[C@@H]12 | 104% (inactive) | 109% (inactive) | 97.8% (inactive) | 89.4% (inactive) | 113% (inactive) | 99.8% (inactive) | 107% (inactive) | 116% (inactive) | 85.4% (inactive) | 92.4% (inactive)
5 | Cc1nonc1-c1ccc2c(c1)OCO2 | 113% (inactive) and 100% (inactive) | 90% (inactive) and 104% (inactive) | 109% (inactive) and 103% (inactive) | 95.2% (inactive) and 96.6% (inactive) | 105% (inactive) and 121% (inactive) | 109% (inactive) and 107% (inactive) | 82.2% (inactive) and 103% (inactive) | 166% (inactive) | 86.9% (inactive) and 94.1% (inactive) | 94.8% (inactive)
6 | COCCn1cc(-c2csc(-c3cn(C)c4ccc(F)cc34)n2)c2cccnc21 | 72% (inactive) | 59% (inactive) | 74.5% (inactive) | 64.2% (inactive) | 81.5% (inactive) | 78% (inactive) | 84% (inactive) | 36.3% (inactive) | 56% (inactive) | 56.7% (inactive)
7 | BrC1=C(Br)C(Br)(Br)C(Br)=C1Br | 95.3% (inactive) | 109% (inactive) | 86.2% (inactive) | 79.3% (inactive) | 97.8% (inactive) | 88.5% (inactive) | 87.3% (inactive) | 109% (inactive) | 17.5% (inactive) | 17.1% (inactive)
8 | CCN(CC)CC#CCOC(=O)[C@]1(C)CCC[C@]2(C)c3ccc(C(C)C)cc3CC[C@@H]12 | 98.6% (inactive) | 86.6% (inactive) | 83.8% (inactive) | 65% (inactive) | 102% (inactive) | 92.1% (inactive) | 94.5% (inactive) | 82.9% (inactive) | 4.53% (active) | 82.9% (inactive)
9 | C[C@]12CCc3c(ccc4cc(O)ccc34)[C@@H]1C[C@H](O)[C@@H]2O | 125% (inactive) | 74.7% (inactive) | 93% (inactive) | 85.3% (inactive) | 110% (inactive) | 98% (inactive) | 77.5% (inactive) | 73% (inactive) | 84.7% (inactive) | 102% (inactive)
10 | CC/C=C\C/C=C\C[C@H](O)C/C=C1/C(=O)C=C[C@@H]1C/C=C\CCCC(=O)OC | -16.9% (active) | 24.8% (inactive) | -29.2% (active) | -83.3% (active) | 5.09% (active) | -75.9% (active) | -1.75% (active) | 21.9% (inactive) | -11.7% (active) | -10.5% (active)
11 | CCCCCCNC(=O)Oc1ccc(/C(=C(/CC)Cc2ccccc2)c2ccc(OCCCN(C)C)cc2)cc1 | 106% (inactive) | 89.2% (inactive) | 87.1% (inactive) | 59% (inactive) | 82.2% (inactive) | 100% (inactive) | 89.6% (inactive) | 89.9% (inactive) | 69.4% (inactive) | 67.1% (inactive)
12 | COc1cc(/C=C2\C(=O)N(CCCCn3c4ccccc4c(=O)c4ccccc43)c3ccccc32)cc(OC)c1O | 26.5% (inactive) | 74% (inactive) | 71.1% (inactive) | 49.5% (inactive) | 120% (inactive) | 63.3% (inactive) | 52% (inactive) | 75.5% (inactive) | 15.9% (inactive) | 29% (inactive)
13 | O=c1c(/C=C/c2ccco2)nnc2sc(Nc3ccc(Cl)cc3)nn12 | 95.6% (inactive) | 90.9% (inactive) | 107% (inactive) | 79% (inactive) | 146% (inactive) | 98.2% (inactive) | 98.5% (inactive) | 108% (inactive) | 98% (inactive) | 95.7% (inactive)
14 | COc1c(NC=O)c2c(c([N+](=O)[O-])c1OC)C(=O)OC2 | 107% (inactive) and 120% (inactive) | 110% (inactive) and 85.7% (inactive) | 92.1% (inactive) and 94.8% (inactive) | 80.2% (inactive) | 114% (inactive) and 111% (inactive) | 130% (inactive) and 112% (inactive) | 105% (inactive) and 89.1% (inactive) | 111% (inactive) | 91.5% (inactive) and 3.53% (active) | 67.9% (inactive) and 115% (inactive)
15 | CCCCCC#CC1OC23CCCCC2C(C#N)(C(=N)O3)C1(C#N)C#N (stereo not given) | 93% (inactive) | 97.1% (inactive) | 93% (inactive) | 97.1% (inactive) | 108% (inactive) | 102% (inactive) | 101% (inactive) | 93.6% (inactive) | 88.4% (inactive) | 99.9% (inactive)
16 | CCCCCCCC/C=C\CCCCCCCCOc1ccccc1CC(=O)NCC[N+]1(C)CCOCC1 | 90.3% (inactive) | 92.1% (inactive) | 60.5% (inactive) | 96.2% (inactive) | 8.83% (active) | 85.5% (inactive) | 71.6% (inactive) | 95.2% (inactive) | 67.5% (inactive) | 83.7% (inactive)
17 | COc1cc(/C=N/NC(=O)CCN2c3ccccc3Sc3ccccc32)cc(OC)c1OC | 98.4% (inactive) | 72.7% (inactive) | 76.8% (inactive) | 63.7% (inactive) | 110% (inactive) | 76% (inactive) | 67.1% (inactive) | 61.1% (inactive) | 73.9% (inactive) | 71.5% (inactive)
18 | COc1ccccc1/C=C1\COc2ccc(O)c(O)c2C1=O | 58.5% (inactive) | 71.6% (inactive) | -11% (active) | -68.6% (active) | 35.2% (inactive) | 1.49% (active) | 31.9% (inactive) | 109% (inactive) | 2.74% (active) | -1.1% (active)
19 | C=C(c1ccc(C(=O)O)cc1)c1cc2c(cc1C)C(C)(C)CCC2(C)C | 47.7% (inactive) and 56.2% (inactive) | 57.5% (inactive) and 56.7% (inactive) | 87.5% (inactive) and 77.5% (inactive) | 71.3% (inactive) and 66.9% (inactive) | 89.8% (inactive) | 74.1% (inactive) and 57.5% (inactive) | 70.4% (inactive) and 82.1% (inactive) | 133% (inactive) and 110% (inactive) | 60.4% (inactive) and 90% (inactive) | 71.2% (inactive) and 79.4% (inactive)
20 | CS(=O)(=O)Nc1cc(-c2ccc3ncnc(Nc4ccc(F)c(Cl)c4)c3c2)cnc1Cl | -7.25% (active) | -3.92% (active) | 10.2% (inactive) | -3.81% (active) | -14.5% (active) | 14.6% (inactive) | 3.33% (active) | -59.3% (active) | 9.76% (active) | -19.9% (active)
21 | C[C@@H]1CC[C@@H]2[C@@H]1[C@H](OC(=O)/C=C/c1ccccc1)[C@]1(c3ccccc3)C[C@@H](NC(=O)CO)[C@@]2(C)O1 | 107% (inactive) | 90.2% (inactive) | 86.8% (inactive) | 69.7% (inactive) | 112% (inactive) | 79.1% (inactive) | 70.1% (inactive) | -3.59% (active) | 99.8% (inactive) | 84% (inactive)
22 | COc1cc(-c2nc3occn3c2-c2ccnc(NCCCNS(=O)(=O)c3ccc(O)cc3)n2)ccc1F | 28.4% (inactive) | 104% (inactive) | 95.8% (inactive) | 105% (inactive) | 133% (inactive) | 86.3% (inactive) | 92.6% (inactive) | 104% (inactive) | 75.4% (inactive) | 101% (inactive)
23 | CC12OC(CC(O)C1O)n1c3ccccc3c3c4c(c5c6ccccc6n2c5c31)C(=O)N(CCN1CCOCC1)C4=O (stereo not given) | 12.6% (inactive) | 32% (inactive) | 10.3% (inactive) | -9.86% (active) | -11.1% (active) | -59.7% (active) | 2.22% (active) | -15.3% (active) | 16.4% (inactive) | 3.59% (active)
24 | COc1ccc(C(CC(=O)c2ccc3c(c2)OCO3)C(=O)O)cc1OC (stereo not given) | 114% (inactive) and 87.8% (inactive) | 99.9% (inactive) | 98% (inactive) and 102% (inactive) | 113% (inactive) and 83.3% (inactive) | 109% (inactive) and 108% (inactive) | 118% (inactive) and 98.7% (inactive) | 91.4% (inactive) and 95.3% (inactive) | 104% (inactive) and 106% (inactive) | 96% (inactive) and 97.5% (inactive) | 108% (inactive) and 96.1% (inactive)
25 | CC[C@@H]1NC(=O)[C@H]([C@H](O)[C@H](C)C/C=C/c2ccc(CN3C(=O)C(C)=C(C)C3=O)cc2)N(C)C(=O)[C@H](C(C)C)N(C)C(=O)[C@H](CC(C)C)N(C)C(=O)[C@H](CC(C)C)N(C)C(=O)[C@@H](C)NC(=O)[C@H](C)NC(=O)[C@H](CC(C)C)N(C)C(=O)[C@H](C(C)C)NC(=O)[C@H](CC(C)C)N(C)C(=O)CN(C)C1=O | 81% (inactive) | 49.1% (inactive) | 83.9% (inactive) | 57.3% (inactive) | 75% (inactive) | 74.7% (inactive) | 86.3% (inactive) | 54.2% (inactive) | 63.6% (inactive) | 62.4% (inactive)
26 | Brc1ccc(/C=C(/C2=NCCN2)n2ccc3ccccc32)cc1 | 90.9% (inactive) | 79% (inactive) | 73.8% (inactive) | 37.2% (inactive) | 68.1% (inactive) | 68.7% (inactive) | 39.7% (inactive) | 87.4% (inactive) | 59.6% (inactive) | 9.21% (active)
27 | C=C(CNCCO)[C@@H]1CC[C@]2(CO)CC[C@]3(C)[C@H](CC[C@@H]4[C@@]5(C)CCC(NCCc6ccc(O)cc6)C(C)(C)[C@@H]5CC[C@]43C)[C@@H]12 (stereo not given in full) | -84.1% (active) | -75.3% (active) | -73.7% (active) | -95.4% (active) | -89.4% (active) | -96.6% (active) | -85.8% (active) | -87.5% (active) | -28.5% (active) | -30.3% (active)
28 | O=C(NCc1ccc(Cn2c(=O)sn(-c3ccc(Cl)cc3)c2=O)cc1)OCc1ccc2c(Cl)cc(Cl)c(O)c2n1 | 74.3% (inactive) | 44% (inactive) | 38.1% (inactive) | 13% (inactive) | 63.7% (inactive) | 26% (inactive) | 52.1% (inactive) | 70.1% (inactive) | 31.9% (inactive) | 19.3% (inactive)
